# Assay results reported in PubChem BioAssay (Tox21).
# Unmarked numbers belong to inactive results. Records with an inconclusive call do not appear. A call without a number means that no potency is given here. Active and inactive are the calls of the source. Calls follow the shape of the full dose curve.
# Tests used:
# [1] = target: Acetylcholinesterase (Homo sapiens) (UniProt P22303); test: Acetylcholinesterase (AChE) small molecule antagonists: colormetric cell-based qHTS assay (AID 1347395); also: nearly all actives have a fitted effect of over 30% in size; also: potency is read from the fitted curve at half-maximal effect
# Acetylcholinesterase (Homo sapiens), sequence (P22303 whole entry, looked up): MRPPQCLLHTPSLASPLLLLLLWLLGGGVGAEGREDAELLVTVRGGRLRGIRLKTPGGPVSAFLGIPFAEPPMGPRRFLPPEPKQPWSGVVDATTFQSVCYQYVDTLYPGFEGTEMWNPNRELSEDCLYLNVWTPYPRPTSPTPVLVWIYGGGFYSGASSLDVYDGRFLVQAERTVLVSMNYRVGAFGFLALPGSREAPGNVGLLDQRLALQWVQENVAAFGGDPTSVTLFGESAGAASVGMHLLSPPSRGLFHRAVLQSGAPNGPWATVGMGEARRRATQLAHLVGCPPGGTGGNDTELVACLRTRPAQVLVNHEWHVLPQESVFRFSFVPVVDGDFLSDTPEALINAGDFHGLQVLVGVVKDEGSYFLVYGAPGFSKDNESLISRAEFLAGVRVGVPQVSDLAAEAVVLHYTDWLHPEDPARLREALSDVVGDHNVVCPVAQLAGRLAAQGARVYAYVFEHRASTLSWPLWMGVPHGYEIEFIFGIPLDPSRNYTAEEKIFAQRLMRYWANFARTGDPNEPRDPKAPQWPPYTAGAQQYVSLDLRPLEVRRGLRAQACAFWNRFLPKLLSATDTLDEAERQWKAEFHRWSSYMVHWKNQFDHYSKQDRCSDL
# Summary of the method: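 In this cell-based qHTS, attached SH-SY5Y cells were treated with test chemicals for 30 min, after which acetylthiocholine hydrolysis was followed by DTNB colour development over 90 min at 37 C.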
# [2] = target: Acetylcholinesterase (Homo sapiens) (UniProt P22303); test: Acetylcholinesterase (AChE) small molecule antagonists: enzyme-based qHTS assay (AID 1347397); conditions: Potency: AChE enzyme activity inhibition; outcome: AChE enzyme activity inhibition; also: nearly all actives have a fitted effect of over 55% in size
# Summary of the method: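 Recombinant human AChE, dispensed at 50 mU/mL, was preincubated with Tox21 10K compounds or DMSO vehicle for 30 min at room temperature. DTNB plus acetylthiocholine was then added, and thiocholine was measured colorimetrically after a further 10 min.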
# [3] = target: Acetylcholinesterase (Homo sapiens) (UniProt P22303); test: Acetylcholinesterase (AChE) small molecule antagonists: enzyme-based qHTS assay with human liver microsomes (AID 1347399); conditions: Potency: qHTS inhibition; outcome: qHTS inhibition; also: nearly all actives have a fitted effect of over 60% in size
# Summary of the method: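 Recombinant human AChE (50 mU/mL in the enzyme mix) and human liver microsomes (0.25 mg/mL final) were preincubated with compound and NADPH (0.25 mg/mL final) for 30 min at 37 C. Acetylthiocholine/DTNB was then added; thiocholine was read colorimetrically after 10 min at room temperature.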
# [4] = target: Acetylcholinesterase (Homo sapiens) (UniProt P22303); test: Acetylcholinesterase (AChE) small molecule antagonists: fluorescence cell-based qHTS assay (AID 1347398); conditions: Potency: AChE activity; outcome: AChE activity; also: nearly all actives have a fitted effect of over 50% in size; also: potency is read from the fitted curve at half-maximal effect
# Summary of the method: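 Human SH-SY5Y cells were plated overnight at 37 C, exposed to compound for 30 min at 37 C, 5% CO2, then given acetylthiocholine plus Thiolite Green for 40 min at room temperature; thiocholine fluorescence (Ex/Em 490/520 nm) reports endogenous AChE activity.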
smiles,measurement,setting,value
O=[N+]([O-])C1(Br)COCOC1,Potency,[1],inactive
same,Potency,[2],inactive
same,Potency,[3],inactive
Cc1c(N)cccc1Cl,Potency,[1],inactive
same,Potency,[2],inactive
same,Potency,[3],inactive
COC(=O)CSc1cc(N=c2sc(=O)n3n2CCCC3)c(F)cc1Cl,Potency,[1],inactive
same,Potency,[2],inactive
same,Potency,[3],inactive
CS(=O)(=O)c1ccc(-c2cn3ccccc3n2)cc1,Potency,[1],inactive
same,Potency,[2],inactive
same,Potency,[3],inactive
CCOC(=O)C(Br)c1ccccc1 (stereo not given),Potency,[1],71 µM (active)
same,Potency,[2],inactive
same,Potency,[3],inactive
Cc1ccc(-c2ncc(Cl)cc2-c2ccc(S(C)(=O)=O)cc2)cn1,Potency,[1],27.5 µM (active)
same,Potency,[2],inactive
same,Potency,[3],inactive
CC(CC(=O)Cl)CC(C)(C)C (stereo not given),Potency,[1],inactive
same,Potency,[2],inactive
same,Potency,[3],inactive
C[C@@H](CN(C)C)CN1c2ccccc2Sc2ccccc21,Potency,[1],inactive
same,Potency,[2],inactive
same,Potency,[3],inactive
Cc1cc(O)c2ccccc2c1O,Potency,[1],inactive
same,Potency,[2],inactive
same,Potency,[3],inactive
CCCCCC=CCC=CCCCCCCCC(=O)OCC,Potency,[1],inactive
same,Potency,[2],inactive
same,Potency,[3],inactive
CNCc1ccc(NC(=O)c2c[nH]c3c2C(=O)CCC3)cc1,Potency,[1],35.6 µM (active)
same,Potency,[2],inactive
same,Potency,[3],inactive
COc1c(N2C[C@@H]3CCCN[C@@H]3C2)c(F)cc2c(=O)c(C(=O)O)cn(C3CC3)c12,Potency,[1],inactive
same,Potency,[2],inactive
same,Potency,[3],inactive
CC(C)(C)c1cc(CCC(=O)NCCCCCCNC(=O)CCc2cc(C(C)(C)C)c(O)c(C(C)(C)C)c2)cc(C(C)(C)C)c1O,Potency,[1],inactive
same,Potency,[2],inactive
same,Potency,[3],inactive
CN(C)CCOc1ccccc1Cc1ccccc1,Potency,[1],inactive
same,Potency,[2],inactive
same,Potency,[3],inactive
c1ccc([C@H]2CN3CCSC3=N2)cc1,outcome,[1],inactive
same,outcome,[2],inactive
same,outcome,[3],inactive
CCN(CCCCOC(=O)c1ccc(OC)c(OC)c1)C(C)Cc1ccc(OC)cc1 (stereo not given),Potency,[1],17.4 µM (active)
same,Potency,[2],inactive
same,Potency,[3],inactive
CN(C(=O)c1c(O)c2ccccc2n(C)c1=O)c1ccccc1,Potency,[1],inactive
same,Potency,[2],inactive
same,Potency,[3],inactive
CCN(CC)CCNC(=O)COc1ccc(OC)cc1,Potency,[1],inactive
same,Potency,[2],inactive
same,Potency,[3],inactive
O=[N+]([O-])c1ccc(F)c(Cl)c1,Potency,[1],inactive
same,Potency,[2],inactive
same,Potency,[3],inactive
COc1ccc2nc(SCc3ncc(C)c(OC)c3C)[nH]c2c1,Potency,[1],inactive
same,Potency,[2],inactive
same,Potency,[3],inactive
CC(=O)Oc1cccc(C)c1,Potency,[1],inactive
same,Potency,[2],inactive
same,Potency,[3],inactive
COC(=O)[C@H]1[C@H]2C[C@@H]3c4[nH]c5cc(OC)ccc5c4CCN3C[C@H]2C[C@@H](OC(=O)COc2ccc(OC)cc2)[C@@H]1OC,Potency,[1],inactive
same,Potency,[2],inactive
same,Potency,[3],inactive
CCCOc1ccc2c(c1)CC[C@@H]1[C@@H]2CC[C@]2(C)C(OC)CC[C@@H]12 (stereo not given in full),Potency,[1],inactive
same,Potency,[2],inactive
same,Potency,[3],inactive
CN1CCN(CCC(=O)N2c3ccccc3Sc3ccc(C(F)(F)F)cc32)CC1,Potency,[1],inactive
same,Potency,[2],inactive
same,Potency,[3],inactive
CCC(CO)(CO)[N+](=O)[O-],Potency,[1],inactive
same,Potency,[2],inactive
same,Potency,[3],inactive
CC(=O)Nc1cc(S(=O)(=O)O)cc2cc(S(=O)(=O)O)c(N=Nc3ccccc3)c(O)c12,Potency,[1],inactive
same,Potency,[2],inactive
same,Potency,[3],inactive
O=S1(=O)CC(Cl)(Cl)C(Cl)(Cl)C1,Potency,[1],71 µM (active)
same,Potency,[4],inactive
NC(=O)n1c(O)c(C(=O)c2cccs2)c2cc(Cl)ccc21,Potency,[1],inactive
same,Potency,[2],inactive
same,Potency,[3],inactive
CC(C)(C)CC(C)(C)c1ccc(OCCO)cc1,Potency,[1],inactive
same,Potency,[4],inactive
same,Potency,[3],inactive
COc1cc(NC(C)CCCN)c2ncccc2c1 (stereo not given),Potency,[1],inactive
same,Potency,[2],inactive
same,Potency,[3],inactive
CCCCCCCCCCCCCCCCCCOS(=O)(=O)O,Potency,[1],inactive
same,Potency,[4],inactive
same,Potency,[3],inactive
CCCN(CCc1cccs1)[C@H]1CCc2c(O)cccc2C1,Potency,[1],13.8 µM (active)
same,Potency,[4],11 µM (active)
same,Potency,[3],inactive
O=C(CCBr)N1CCN(C(=O)CCBr)CC1,Potency,[1],inactive
same,Potency,[2],inactive
same,Potency,[3],inactive
Cc1onc(-c2c(Cl)cccc2Cl)c1C(=O)Cl,Potency,[1],inactive
same,Potency,[2],inactive
same,Potency,[3],inactive
O=C1OC(OC(=O)c2cccnc2Nc2cccc(C(F)(F)F)c2)c2ccccc21 (stereo not given),Potency,[1],inactive
same,Potency,[2],inactive
same,Potency,[3],inactive
CCN(CC)CCNc1ccc(CO)c2sc3ccccc3c(=O)c12,Potency,[1],inactive
same,Potency,[2],inactive
same,Potency,[3],inactive
O=C(Nc1ccc(S(=O)(=O)N2CCOCC2)cc1)c1cc(Cl)ccc1NS(=O)(=O)c1ccc(Cl)s1,Potency,[1],inactive
same,Potency,[4],inactive
same,Potency,[3],inactive
O=C(CCCN1CCN(c2ccc(F)cc2)CC1)NC1c2ccccc2CSc2ccccc21 (stereo not given),Potency,[1],inactive
same,Potency,[2],inactive
same,Potency,[3],inactive
O=C1Cc2cc(CCN3CCN(c4nsc5ccccc45)CC3)c(Cl)cc2N1,Potency,[1],inactive
same,Potency,[2],inactive
same,Potency,[3],inactive
CCCCc1ccc2cccc(S(=O)(=O)O)c2c1,Potency,[1],inactive
same,Potency,[2],inactive
same,Potency,[3],inactive
C=CC[N+]1([C@H]2C[C@H]3[C@@H]4CC[C@H]5C[C@H](OC(C)=O)[C@@H](N6CCCCC6)C[C@]5(C)[C@H]4CC[C@]3(C)[C@H]2OC(=O)CC)CCCCC1,Potency,[1],27.5 µM (active)
same,Potency,[4],13.8 µM (active)
same,Potency,[3],inactive
C/C=C/C(=O)C1=C(C)C=CCC1(C)C,Potency,[1],inactive
same,Potency,[2],inactive
same,Potency,[3],inactive
